Source: PubChem BioAssay (NCI)
This is part of a sample that, as a whole, favours compounds with a hit. Of some 83,000 tested, about 20% had one in any assay.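 In brief: 96-well plates, 48 h treatment, single concentration, percent growth endpoint.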 Calls of active or inactive are those of the source. Rule for the calls: active = growth percent below 10; inactive = the rest.

What was measured:
Assay in all cases: NCI-60 one-dose screen, 48 h (100 = growth as untreated, 0 = no growth, -100 = all killed)
Conditions in all cases: 10 µM unless noted
HCT-15 colon = system: HCT-15 colon
HT29 colon = system: HT29 colon
SNB-75 CNS = system: SNB-75 CNS
SNB-19 CNS = system: SNB-19 CNS
U251 CNS = system: U251 CNS
PC-3 prostate = system: PC-3 prostate
SK-MEL-5 melanoma = system: SK-MEL-5 melanoma
UACC-62 melanoma = system: UACC-62 melanoma
LOX IMVI melanoma = system: LOX IMVI melanoma
SK-MEL-28 melanoma = system: SK-MEL-28 melanoma

Measured: growth

Cc1[nH]c2ccc(F)cc2c1CCNC(=O)C1CCN(C(=O)c2ccc(-c3ccccc3)cc2)CC1
active: HT29 colon 5.89%
inactive: HCT-15 colon 35.2% | SNB-75 CNS 49.1% | SNB-19 CNS 65.3% | U251 CNS 48.7% | PC-3 prostate 23.2% | SK-MEL-5 melanoma 27.4% | UACC-62 melanoma 55% | LOX IMVI melanoma 48.8% | SK-MEL-28 melanoma 67.7%

COc1cc(NC(=O)C#Cc2ccccc2)c(OC)cc1Cl
inactive: HCT-15 colon 20.6% | HT29 colon 29.3% | SNB-75 CNS 65.8% | SNB-19 CNS 40.7% | U251 CNS 39.5% | PC-3 prostate 38.1% | SK-MEL-5 melanoma 30.1% | UACC-62 melanoma 36.8% | LOX IMVI melanoma 17.2% | SK-MEL-28 melanoma 84.2%

COc1cc(-c2nc3ccccc3s2)ccc1OCc1nc2n(n1)S(=O)(=O)c1ccccc1N2C
inactive: HCT-15 colon 91.5% | HT29 colon 100% | SNB-75 CNS 41% | SNB-19 CNS 91% | U251 CNS 73.2% | PC-3 prostate 80.8% | SK-MEL-5 melanoma 82.1% | UACC-62 melanoma 103% | LOX IMVI melanoma 72.3% | SK-MEL-28 melanoma 103%

COc1cc(Cn2cc3c(c2)-c2onc(CO)c2CC3)cc(OC)c1OC
inactive: HCT-15 colon 89% | HT29 colon 104% | SNB-75 CNS 82% | SNB-19 CNS 94.5% | U251 CNS 97.6% | PC-3 prostate 88.7% | SK-MEL-5 melanoma 83.3% | UACC-62 melanoma 80.3% | LOX IMVI melanoma 94.7% | SK-MEL-28 melanoma 93.7%

O=C(O)c1ccc(-n2cc(/C=N/Nc3ccccc3F)c(-c3ccc(O)cc3)n2)cc1
inactive: HCT-15 colon 73.1% | HT29 colon 101% | SNB-75 CNS 82.8% | SNB-19 CNS 95.2% | U251 CNS 86.9% | PC-3 prostate 74.8% | SK-MEL-5 melanoma 78% | UACC-62 melanoma 46.5% | LOX IMVI melanoma 37% | SK-MEL-28 melanoma 97.1%

Cc1cccc(Cc2cnc(NC(=O)CCc3ccc(C)o3)s2)c1
inactive: SNB-75 CNS 23.9% | SNB-19 CNS 23.1% | U251 CNS 27.2% | PC-3 prostate 21.9% | UACC-62 melanoma 21.6% | SK-MEL-28 melanoma 61%
active: HCT-15 colon 7.47% | HT29 colon 0.165% | SK-MEL-5 melanoma -11.7%

Cc1ccc(=O)n(-c2ccc(Br)cc2F)c1
inactive: HCT-15 colon 105% | HT29 colon 107% | SNB-75 CNS 74.9% | SNB-19 CNS 105% | U251 CNS 98.1% | PC-3 prostate 91.4% | SK-MEL-5 melanoma 97.3% | UACC-62 melanoma 101% | LOX IMVI melanoma 94.5% | SK-MEL-28 melanoma 108%

CCCCNc1cc(C(=O)O)cc(S(N)(=O)=O)c1Oc1ccccc1
inactive: HCT-15 colon 108% | HT29 colon 112% | SNB-75 CNS 90.4% | SNB-19 CNS 106% | U251 CNS 99.8% | PC-3 prostate 95.7% | SK-MEL-5 melanoma 95.3% | UACC-62 melanoma 101% | LOX IMVI melanoma 93.5% | SK-MEL-28 melanoma 109%

O=C1C(Cl)=C(Nc2cccc3cc4ccccc4nc23)C(=O)c2ccccc21
inactive: HCT-15 colon 41.4% | SNB-75 CNS 71.9% | SNB-19 CNS 44.6% | U251 CNS 41.8% | PC-3 prostate 42% | SK-MEL-5 melanoma 69.5% | UACC-62 melanoma 70.1% | LOX IMVI melanoma 33.9% | SK-MEL-28 melanoma 102%
active: HT29 colon 4.99%

Cc1cc2c(cc1C)N(C(=O)CCl)CCN2C(=O)CCl
inactive: SNB-19 CNS 39.6%
active: HCT-15 colon -64% | HT29 colon -73% | SNB-75 CNS -94% | U251 CNS -84.3% | PC-3 prostate -70.2% | SK-MEL-5 melanoma -97.6% | UACC-62 melanoma -43.1% | LOX IMVI melanoma -89.3% | SK-MEL-28 melanoma -49.5%

CC(NCCC(c1ccccc1)c1ccccc1)c1ccccc1 (centres undefined)
inactive: HCT-15 colon 75% | HT29 colon 13.1% | SNB-75 CNS 87.3% | SNB-19 CNS 90.7% | U251 CNS 61.1% | PC-3 prostate 48% | SK-MEL-5 melanoma 85.8% | UACC-62 melanoma 93.3% | LOX IMVI melanoma 74.6% | SK-MEL-28 melanoma 75.5%

Cc1c(C(C)(C)C)cc(C(C)(C)C)c2c1CN(C)CO2
inactive: HCT-15 colon 108% | HT29 colon 105% | SNB-75 CNS 102% | SNB-19 CNS 112% | U251 CNS 109% | PC-3 prostate 110% | SK-MEL-5 melanoma 127% | UACC-62 melanoma 114% | LOX IMVI melanoma 106% | SK-MEL-28 melanoma 102%

Cc1ccc(Cn2cc(COc3ccc4c5ccnc(C)c5n(CCCc5ccccc5)c4c3)nn2)cc1
inactive: HCT-15 colon 86.2% | HT29 colon 71.8% | SNB-75 CNS 97.6% | SNB-19 CNS 99.4% | U251 CNS 110% | PC-3 prostate 81.4% | SK-MEL-5 melanoma 80.4% | UACC-62 melanoma 95% | LOX IMVI melanoma 91.1% | SK-MEL-28 melanoma 104%
